The inhibition is the drop in the measured response relative to a control, in per cent.

Here are results for 64 compounds from PubChem BioAssay AID524 (The Scripps Research Institute Molecular Screening Center, 2006).

In all, about 65,000 compounds went through this assay and about 95 (0.1%) were called active.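 How the source made its calls: active means inhibition above the screen-wide mean inhibition plus 3 SD (cut at about 21% in these data); inactive means the rest.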 What follows is part of a selection rich in actives, with near analogues and random picks from the rest.

For this assay, the target named is cAMP-dependent protein kinase catalytic subunit alpha (Homo sapiens) (UniProt P17612). The assay is described as follows: inhibitors of human PKA kinase activity, primary screen, biochemical, ATP-depletion luminescence, Kemptide substrate (AID 524). Conditions: PKA Kemptide phosphorylation, Kinase-Glo ATP luminescence; at 6 µM; active compounds read high. (In general: Kinase-Glo measures the ATP left after a reaction by luminescence.)
Consider `O=C(Cn1nnc(-c2ccc(CN3CCOCC3)cc2)n1)NC1CCCCC1`, for which the inhibition was 10.1% (inactive). The figure for `CCN(c1ccccc1)S(=O)(=O)c1ccc(N)cc1` is 9% (inactive). Turning to `c1ccc(CCc2nc(-c3ccncc3)no2)cc1`, the inhibition was 6.7% (inactive). Regarding `CCCCn1c(SCC(=O)N2CCC(C(=O)OCC)CC2)nc2cc(S(N)(=O)=O)ccc21`, the inhibition was 2.4% (inactive). The figure for `Cn1c(=O)[nH]c(=O)c2c1nc(CN1CCN(c3ccccc3F)CC1)n2CCc1ccccc1` is 1.4% (inactive); for `O=C(O)Cc1ccc(NC(=O)C2CCCCC2C(=O)O)cc1` (centres undefined) it is 9.2% (inactive). For the compound `Nc1nc(SCCOc2ccccc2)n[nH]1`, the inhibition is 11.5% (inactive). For `CCc1cc(Br)ccc1NC(=O)C1CCCO1` (centres undefined), the inhibition was 12.3% (inactive). For `CN(C(=O)c1ccno1)c1nnc(-c2cccnc2)s1`, the inhibition was 2.6% (inactive). Take `O=C(Nc1cccnc1)c1noc2c1CCCCC2`: the inhibition was -2.8% (inactive). In the case of `CC(=O)Nc1ccc(S(=O)(=O)NCCc2ccccc2)cc1`, the inhibition is 2.1% (inactive). `COc1cc2[nH]c(=S)n(Cc3ccc(C)o3)c(=O)c2cc1OC`: the inhibition was 1.2% (inactive). For `COc1ccc2c(c1)OC(O)(C(F)(F)C(F)F)CC2=O` (centres undefined), the inhibition was 4.1% (inactive). In the case of `CN1C(=O)CC(N2CCN(c3ccccn3)CC2)C1=O` (centres undefined), the inhibition is 0.2% (inactive).

In the case of `CCCNS(=O)(=O)c1ccc2c(c1)CCCN2C(C)=O`, the inhibition is 9.1% (inactive).

Take `CCOc1ccccc1Nc1nnc(SCc2ccc(C(=O)OC)o2)s1`: the inhibition is 4.4% (inactive). Consider `COc1cccc(-n2cc(C(=O)O)c3ccccc3c2=O)c1`, for which the inhibition was 12.3% (inactive). Turning to `O=C(C1CCN(c2nnc(-n3cccc3)s2)CC1)N1CCc2ccccc2C1`, the inhibition was -3.8% (inactive). Turning to `Cc1nc(N2CCN(c3ncccn3)CC2)c2oc3ccccc3c2n1`, the inhibition is 8.8% (inactive).

With `CCCCCN(C(=O)NC(=O)Nc1ccccc1OC)S(C)(=O)=O`, the inhibition is 8.1% (inactive).

Turning to `NC(=O)CCCC1=NS(=O)(=O)c2ccccc2N1`, the inhibition was 5.7% (inactive). In the case of `CCOC(=O)C1=C(C)NC(=O)N(C(C)=O)C1c1ccc(Cl)cc1` (centres undefined), the inhibition is 9.6% (inactive).

`CCCCOc1ccccc1/C=c1/sc2nc(-c3oc4ccccc4c3C)nn2c1=O`: the inhibition was 2% (inactive). With `Cc1nc(SC(C)C)[nH]c(=O)c1Cc1ccccc1`, the inhibition was 5.4% (inactive).

For the compound `Cc1cc(C)c(C#N)c(SCc2ccc3c(c2)OCO3)n1`, the inhibition is 7.3% (inactive).

With `O=S(=O)(NCc1cccnc1)c1ccc(Br)s1`, the inhibition was -2.9% (inactive). As to `O=C(O)COc1nsnc1N1CCOCC1`, the inhibition was -0.4% (inactive).

For the compound `CN1CCCc2cc(C#N)c(=O)[nH]c21`, the inhibition was 11.8% (inactive). Under `CCOC(=O)c1c(NC(=O)CSc2nnc(C)c(=O)[nH]2)sc2c1CCC2` stands 0.8% (inactive); under `CCCCCCOC(=O)NCC(O)c1ccccc1` (centres undefined), 3.5% (inactive); under `O=C(NCCCNCc1ccccc1)c1ccc(/C=N/O)nc1`, 9.9% (inactive). As for `COCCNC(=S)c1ccc(OC)cc1`, the inhibition was 5.8% (inactive).

Consider `CCN(Cc1ccncc1)C(=O)c1cccc(S(=O)(=O)N2CCOCC2)c1`, for which the inhibition is -8.8% (inactive). In the case of `COc1ccc(C(c2nnnn2Cc2cccs2)N2CCN(c3ccccc3)CC2)cc1OC` (centres undefined), the inhibition was 7.6% (inactive). Take `CCn1ncc(C2=NOC(C(=O)N3CCN(c4ccccc4)CC3)C2)c1C` (centres undefined): the inhibition is 11.5% (inactive). The figure for `CCN1CCN(c2ncnc3c2oc2nc(C)c4c(c23)CC(C)(C)OC4)CC1` is 0.2% (inactive); for `COc1cc(Cl)c(S(=O)(=O)n2cnc(C)c2)cc1Cl` it is 4.9% (inactive); for `Brc1cccc(-c2nnc3n2CCC3)c1` it is 0.9% (inactive). Turning to `CC(=O)Nc1cccc(NC(=O)c2c(-c3ccccc3)noc2C)c1`, the inhibition was -5.3% (inactive). With `COC(=O)c1nc(NC(=O)c2ccc(Cl)cc2)n[nH]1`, the inhibition was 5% (inactive).

For the compound `COc1cccc(N2CC(C(=O)Nc3c(C)cccc3C)CC2=O)c1` (centres undefined), the inhibition was 4.7% (inactive). With `COc1ccc2[nH]c(=O)c(CN(Cc3nnnn3CCc3ccccc3)CC3CCCO3)cc2c1` (centres undefined), the inhibition is -2.5% (inactive). Consider `Cc1cc2ccccc2n2c(SCC(=O)N3CCN(C(=O)c4ccco4)CC3)nnc12`, for which the inhibition is 8.5% (inactive).

As for `COc1ccc(OC)c2[nH]c(=O)c(CCNC(=O)C(C)(C)C)cc12`, the inhibition is 2.9% (inactive). In the case of `CC1(C)C2CCC1(C)C(OC(=O)CCn1ccnc1)C2` (centres undefined), the inhibition is 7.3% (inactive). With `N#Cc1nc(COc2ccc(Cl)cc2)oc1N1CCCC1`, the inhibition is -3% (inactive). `Cc1ccc(-n2nc3c(c2NC(=O)CCC2CCCCC2)CS(=O)C3)cc1` (centres undefined): the inhibition is -4.5% (inactive). Regarding `CN(C(=O)COc1ccccc1)c1nnc(-c2ccncc2)s1`, the inhibition was 29.1% (active). For `N#Cc1ccc(COC(=O)Cn2nnc(-c3ccccc3)n2)cc1`, the inhibition was 10.9% (inactive).

Consider `Cc1cc(NC(=O)c2cccc(N3C(=O)CCC3=O)c2)no1`, for which the inhibition is -4% (inactive). Under `O=C(Nc1ccc(S(=O)(=O)N2CCCC2)cc1Cl)C1=COCCO1` stands -4.1% (inactive); under `O=C(Oc1ccccc1)c1ccc2nccnc2c1`, 18.8% (inactive); under `Cc1nc(C)c(C(=O)Nc2cccc(C)c2C)o1`, -2.6% (inactive). As to `CCOCC(=O)Nc1cc(OC)c(Cl)cc1OC`, the inhibition was 5.6% (inactive). Take `COCCCNC(=O)c1ccc(CNS(=O)(=O)c2ccc(NC(C)=O)cc2)cc1`: the inhibition is -2.5% (inactive). As to `Cc1ccc(Cc2cncc(O)c2)cc1S(=O)(=O)O`, the inhibition is -3.1% (inactive). In the case of `CCOc1cc(/C=N/n2cnnc2)c(Br)cc1O`, the inhibition was 6.7% (inactive). The figure for `CCOc1ncccc1C(=O)OCc1cn2cc(Cl)ccc2n1` is 8.2% (inactive); for `CCOC(=O)C(CC)Sc1ncnc2c1nnn2-c1ccc(F)cc1` (centres undefined) it is 11.3% (inactive).

As for `Cc1nc2ccc(S(=O)(=O)NCC(=O)NCCN3CCCCC3C)cc2s1` (centres undefined), the inhibition is -5.1% (inactive). The figure for `CSc1ccc(NC(=O)N2CC(C)OC(C)C2)cc1` (centres undefined) is 10.1% (inactive); for `COc1cccc2cc(C(C)N(CCCN3CCOCC3)C(=O)Nc3ccc(Cl)cc3)oc12` (centres undefined) it is 0.5% (inactive); for `CC(NC(=O)c1ccc(Cl)cc1)C(=O)N1CCCCC1` (centres undefined) it is 8.7% (inactive). In the case of `O=C(Nc1nc(-c2ccncc2)cs1)C1COc2ccccc2O1` (centres undefined), the inhibition is 103% (active).
